Experimental data as given in PubChem BioAssay AID1851 (National Center for Advancing Translational Sciences (NCATS), 2009).
Values joined by “and” are separate entries in the source; they are usually repeats but may differ in a detail not shown here. Identical values can stand only once. Hit rate of the full screen: of about 16,000 compounds, about 5,100 (32%) were called active. Roughly 25% stayed inconclusive and do not appear here. Calls follow the shape of the dose curve; as a rule, active = well fitted curve in the direction sought with a large enough effect; inconclusive = small, poorly fitted or top-dose-only effect, or effect the other way; inactive = no such curve, though single readings can be large or run the other way. The list shows a part of the results.

target: Cytochrome P450 3A4 (Homo sapiens) (UniProt P08684); assay: Cytochrome panel assay with activity outcomes; settings: recombinant CYP, pro-luciferin dealkylation, luminescence, p450-cyp3a4; series mostly up to 57.1 µM; activity, negative = inhibition: at the top concentration
Sequence (P08684 whole entry, looked up): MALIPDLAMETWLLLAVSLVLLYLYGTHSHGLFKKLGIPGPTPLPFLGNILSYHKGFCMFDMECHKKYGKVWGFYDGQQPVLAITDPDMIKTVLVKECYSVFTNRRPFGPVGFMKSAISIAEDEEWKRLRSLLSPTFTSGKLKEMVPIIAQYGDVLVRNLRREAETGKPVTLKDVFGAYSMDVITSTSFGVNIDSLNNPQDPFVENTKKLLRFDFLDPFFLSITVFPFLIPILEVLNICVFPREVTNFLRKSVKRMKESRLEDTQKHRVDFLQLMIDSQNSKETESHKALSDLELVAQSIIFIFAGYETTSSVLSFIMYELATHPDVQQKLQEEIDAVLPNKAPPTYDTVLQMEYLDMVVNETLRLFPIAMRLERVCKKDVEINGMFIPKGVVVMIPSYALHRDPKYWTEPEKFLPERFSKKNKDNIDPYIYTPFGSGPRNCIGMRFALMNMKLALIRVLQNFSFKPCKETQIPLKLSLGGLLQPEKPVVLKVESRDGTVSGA
% is scaled to controls: 0 for no effect and ±100 for the full control effect.

AC50, active:
COC(=O)CSc1nnc(CNc2ccc(Cl)cc2)n1-c1ccccc1 12.6 µM
Cc1ccc(S(=O)(=O)N(CCCN2CCCC2=O)Cc2cc3c(C)ccc(C)c3[nH]c2=O)cc1 1.12 µM
C/C(CCC(=O)OC[C@@H]1O[C@H](C#Cc2ccccc2)C=C[C@@H]1Oc1ccc(C)cc1)=N/OC[C@@H](O)[C@H]1O[C@H]2OC(C)(C)O[C@H]2[C@@H]1O 3.98 µM
CCC(C)(C(=O)NC1CCCC1)N(CC1CCCO1)C(=O)c1ccc2c(c1)OCO2 (centres undefined) 3.98 µM
O=c1cc(N2CCCCC2)c(-c2ccccc2)nn1Cc1ccccc1Cl 10 µM
COc1ccc(NC(=O)CSc2nc(C)c3c(c2C#N)CCCC3)cc1 17.8 µM
CCCC[C@@H]1C[C@H]1C(NC(=O)c1ccco1)c1ccc(-c2ccccc2)cc1 (some centres undefined) 15.8 µM
COCCn1c(=O)c(-c2cccs2)nc2cnc(Oc3ccc(OC)cc3)nc21 0.794 µM
COc1ccc(/C=C(/C(=O)Nc2ccccc2C(=O)NC(C)C)c2ccccc2)cc1 11.2 µM
C=CCn1c(C)cc(C(=O)CN2C(=O)c3ccccc3C2=O)c1C 2.82 µM
Cc1nc2c(OCc3ccccc3)cccn2c1CC#N 15.8 µM
COc1ccc2[nH]cc(CCNc3ccnc(-c4ccoc4)n3)c2c1 3.16 µM
COC(=O)[C@@]1(Cc2ccc(F)cc2)[C@H]2c3cc(C(=O)N(C)C)n(Cc4ccc(C)o4)c3C[C@H]2CN1C(=O)c1ccccc1 2.51 µM
CCOC(=O)c1cc2sc(C)cc2n1CC(=O)N1CCN(C(=O)c2ccco2)CC1 14.1 µM
COc1ccccc1CNc1ncnc2ccc(-c3c(C)noc3C)cc12 12.6 µM
Cc1ccc(C(=O)NNC(=O)CSc2nnc3c(n2)[nH]c2ccc(F)cc23)cc1 1.58 µM
CC(C)=CCC/C(C)=C/CO/N=C1/C[C@@H](O)[C@@H](O)[C@@H]2[C@@H]3C(=O)N(Cc4ccc5c(c4)OCO5)C(=O)[C@H]3CC[C@@H]12 1.58 µM
Cc1ccc(C(=O)Nc2cccc(-c3cnc4ccccc4n3)c2)cc1 2.24 µM
Cc1ccc(SCCNC(=S)Nc2ccc(C)c(C)c2)cc1 6.31 µM
CCOC(=O)C1=C(COc2ccc(F)cc2Cl)NC(=O)NC1c1cc(C)ccc1C (centres undefined) 6.31 µM
O=c1c(-c2cc(F)cc(F)c2)nc2cnc(N3CCNCC3)nc2n1C1CC1 25.1 µM

activity, negative = inhibition, inactive:
NC(=O)c1ncn([C@@H]2O[C@@H](CO)[C@@H](O)[C@H]2O)c1O -3.29%
C=CC[C@@H]1C=C[C@H](ON=C(C)C)[C@H](CO)O1 -13.4% [at 11.4 µM]
O=c1n(-c2ccccc2)c(=O)n2n1CC[C@H]1/C(=N\OC[C@@H](O)COCc3ccco3)[C@H]3O[C@@H]3[C@@H](O)[C@@H]12 -24.1% [at 11.4 µM] and -23% [at 11.4 µM]
Oc1ccc(CNCc2ccccc2)c2cccnc12 -8.41% [at 11.4 µM]
Nc1c(OCC(=O)O)ccc2cc(S(=O)(=O)O)ccc12 -9.68% [at 11.4 µM]
CO[C@H]1COC(=O)C/C=C\[C@@H](C)[C@H](OC)COC(=O)[C@H]2CCCN2C(=O)C/C=C\[C@@H]1C -29.5% [at 11.4 µM]
CCN1C(=O)[C@H]2[C@H]3[C@H](O)[C@H](O)C/C(=N/OCC[C@H]4C=C[C@H](OC(C)=O)[C@@H](COC(C)=O)O4)[C@@H]3CC[C@@H]2C1=O -18.6% [at 11.4 µM]
O=C(/C=C/c1ccc(Cl)cc1)NCCSc1ccccc1 0.692%
Fc1ccc(CN(C2=NCCN2)c2c(Cl)cccc2Cl)cc1 -26.2%
c1ccc(CCCNc2nnnc3ccccc23)cc1 -29.6% [at 11.4 µM]
CC(=O)OC[C@@H]1O[C@@H](O/N=C2/C[C@@H](O)[C@@H](O)[C@@H]3[C@H]4C(=O)N(c5ccc(F)cc5F)C(=O)[C@@H]4CC[C@@H]23)[C@H](OC(C)=O)[C@H](OC(C)=O)[C@@H]1OC(C)=O -27.1% [at 11.4 µM]
CC(C)NC(=O)N1CCC2(CC1)CCN(C(=O)c1cnccn1)CC2 -5.47%
N#CCSc1ncnc2c1cnn2CCO -21.9%
O=C1[C@@H]2[C@H]3[C@H](O)[C@H](O)C/C(=N/OCc4ccccc4)[C@@H]3CC[C@H]2C(=O)N1c1ccc(F)cc1F -19.6% [at 11.4 µM]
COc1ncc2nc(CCc3ccccc3)c(=O)n(C)c2n1 0.537%
O=C(NNC(=O)C1CCCCC1)c1cnccn1 -0.435% [at 2.29 µM]
O=C(Nc1ccc(Cl)cc1)c1cnc(-c2ccccc2)nc1-c1ccccc1 -16%
N[C@@]1(C(=O)O)CN[C@H](C(=O)O)C1 24.7%
CS(=O)(=O)N1CCC[C@@]2(CCN(c3ncccn3)C2)C1 -19.1%
Cc1cccc(NC(=O)CSc2nc(-c3ccccc3)c(C#N)c(=O)[nH]2)c1C 4.48% [at 0.457 µM]
COC(=O)C/C=C\[C@@H](C)[C@@H](/C=N\O[C@@H](C)c1cc(-c2c(C)cc(C)cc2C)no1)OC -76.7% [at 11.4 µM]
CCOC(=O)C(=Cc1ccc(F)cc1)C(=O)OCC 11.9%
COc1ccc(O[C@H]2C=C[C@@H](c3ccccc3)O[C@H]2COC(=O)N2CCCCC2)cc1 -82.7% [at 11.4 µM]
